Test results from PubChem BioAssay (NCATS).
Results filed as inconclusive are left out. Activity calls are given as the source filed them. Unless noted, the call rests on the fitted dose curve; in most records, active means well fitted curve in the direction sought with a large enough effect; inconclusive means small, poorly fitted or top-dose-only effect, or another doubt; inactive means no such curve, though single readings can be large; an effect the other way counts as inactive or inconclusive.

Legend:
[1] = AP1 Signaling Pathway (AID 357; active means well fitted curve in either direction with a large enough effect, not every such curve was filed as active;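 further: ME-180 reporter cells stimulated with EGF at its EC50 level; on the % scale 0 is the no-effect control and ±100 the full control effect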)
Summary of the method: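 A ratiometric CCF4 readout (405 nm excitation; 460 and 530 nm emission) quantified AP-1-driven beta-lactamase in ME-180 cells after 5 h with compound and EC50 EGF; AC50 values were derived for activators and inhibitors.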

[2] = target: Cytochrome P450 1A2 (Homo sapiens) (UniProt P05177); assay: p450-cyp1a2 (AID 410; calls by dose curve;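 further: -100% = full effect of reference inhibitor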)
Sequence of Cytochrome P450 1A2 (Homo sapiens) (P05177 whole entry, looked up): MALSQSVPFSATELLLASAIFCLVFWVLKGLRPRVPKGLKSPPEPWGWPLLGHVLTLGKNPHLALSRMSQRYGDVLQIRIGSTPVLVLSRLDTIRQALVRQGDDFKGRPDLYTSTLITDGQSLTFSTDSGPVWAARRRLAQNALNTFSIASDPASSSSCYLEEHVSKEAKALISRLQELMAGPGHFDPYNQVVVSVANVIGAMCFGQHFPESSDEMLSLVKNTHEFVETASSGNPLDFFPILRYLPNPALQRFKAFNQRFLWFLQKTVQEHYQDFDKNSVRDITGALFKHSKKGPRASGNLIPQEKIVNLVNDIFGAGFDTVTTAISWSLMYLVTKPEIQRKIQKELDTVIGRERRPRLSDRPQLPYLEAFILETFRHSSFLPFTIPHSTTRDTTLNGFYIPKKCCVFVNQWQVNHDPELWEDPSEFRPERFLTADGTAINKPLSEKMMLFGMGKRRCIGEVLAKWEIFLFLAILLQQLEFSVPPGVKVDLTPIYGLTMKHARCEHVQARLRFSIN
Summary of the method: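 Read-out is luminescence from luciferin produced by CYP1A2 demethylation of Luciferin-ME (100uM, at Km). Detection reagent stopped the 60 min NADPH-dependent reaction; signals were normalized to 57 uM furafylline.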

[3] = NFAT Signaling Pathway (AID 444; active means well fitted curve in either direction with a large enough effect, not every such curve was filed as active;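 further: carbachol stimulus at about its EC50 of 1 µM final; on the % scale 0 is the no-effect control and ±100 the full control effect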); conditions: Jurkat NFAT-bla M1, carbachol, beta-lactamase ratio, 5 h; at 17.2 µM (top of the series) unless noted
Summary of the method: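 Jurkat cells with NFAT-driven β-lactamase reporter and co-expressed M1 receptor, stimulated with carbachol (final 1 uM, ~EC50), compound titration, 5 h at 37 °C. CCF4 loaded 1 h at RT; 460/530 nm ratio gave %activity and AC50.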

[4] = Stat Signaling Pathway (AID 446; active means well fitted curve in either direction with a large enough effect, not every such curve was filed as active;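 further: ME-180 cervical cancer cells given 40 pM IL-6 alongside compound; SIE-controlled beta-lactamase reporter measured as 460/530 nm FRET emission ratio; on the % scale 0 is the no-effect control and ±100 the full control effect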)
Summary of the method: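 Compound effects on IL-6-induced STAT reporter activity were measured in ME-180 cells. After overnight culture, cells were co-treated with 40 pM IL-6 for 5 hrs before beta-lactamase substrate loading at room temperature.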

[5] = target: Glucocorticoid receptor (Homo sapiens) (UniProt P04150); assay: GR-GFP Redistribution (AID 450;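 active means compounds whose dose series gives a full or clear partial fitted curve of increased nuclear translocation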; further: potency means the concentration at half of the fitted maximal effect); conditions: U2OS GR-GFP nuclear translocation, laser cytometry, 2 h
Sequence of Glucocorticoid receptor (Homo sapiens) (P04150 whole entry, looked up, the tested form may be a part): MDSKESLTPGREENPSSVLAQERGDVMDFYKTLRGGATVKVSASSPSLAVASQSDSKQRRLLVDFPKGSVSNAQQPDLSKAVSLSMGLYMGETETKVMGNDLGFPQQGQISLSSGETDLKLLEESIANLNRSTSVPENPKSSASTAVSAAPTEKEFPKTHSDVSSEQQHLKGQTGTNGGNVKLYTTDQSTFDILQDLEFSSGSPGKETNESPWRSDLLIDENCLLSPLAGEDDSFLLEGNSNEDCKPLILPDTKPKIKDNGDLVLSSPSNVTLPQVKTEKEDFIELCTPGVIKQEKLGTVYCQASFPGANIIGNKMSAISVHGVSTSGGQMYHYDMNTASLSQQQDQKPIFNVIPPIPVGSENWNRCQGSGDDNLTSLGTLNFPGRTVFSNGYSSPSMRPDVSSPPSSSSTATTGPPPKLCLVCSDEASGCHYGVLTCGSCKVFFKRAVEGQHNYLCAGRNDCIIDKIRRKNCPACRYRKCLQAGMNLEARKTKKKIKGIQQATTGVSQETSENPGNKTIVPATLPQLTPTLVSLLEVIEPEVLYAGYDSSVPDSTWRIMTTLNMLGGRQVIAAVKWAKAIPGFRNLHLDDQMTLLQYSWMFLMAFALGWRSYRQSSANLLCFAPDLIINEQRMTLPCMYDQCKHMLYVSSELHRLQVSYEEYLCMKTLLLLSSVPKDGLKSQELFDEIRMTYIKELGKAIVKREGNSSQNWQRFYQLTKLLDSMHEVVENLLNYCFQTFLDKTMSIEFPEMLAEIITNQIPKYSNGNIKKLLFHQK

[6] = target: Glucocorticoid receptor (Homo sapiens) (UniProt P04150); assay: GR-EFC Redistribution (AID 451; calls by dose curve; further: potency means the concentration at half of the fitted maximal effect); conditions: CHO-K1 GR-EFC translocation, beta-gal luminescence, 2 h
Summary of the method: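 CHO-K1 cells expressing nuclear EA and GR-ED fragments of b-gal; compounds titrated up to 46 uM final, 2 h at 37 C. GR nuclear translocation read as complemented b-gal luminescence after 1 h RT detection.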

[7] = target: 3',5'-cyclic-AMP phosphodiesterase 4B (Homo sapiens) (UniProt Q07343); assay: qHTS Assay for Inhibitors of PDE-IV (AID 607; active means well fitted activation curve with a large enough effect in the main read-out, with a control signal flat, not every such curve was filed as active; further: % of control where 0% means no effect)
Sequence of 3',5'-cyclic-AMP phosphodiesterase 4B (Homo sapiens) (Q07343 whole entry, looked up): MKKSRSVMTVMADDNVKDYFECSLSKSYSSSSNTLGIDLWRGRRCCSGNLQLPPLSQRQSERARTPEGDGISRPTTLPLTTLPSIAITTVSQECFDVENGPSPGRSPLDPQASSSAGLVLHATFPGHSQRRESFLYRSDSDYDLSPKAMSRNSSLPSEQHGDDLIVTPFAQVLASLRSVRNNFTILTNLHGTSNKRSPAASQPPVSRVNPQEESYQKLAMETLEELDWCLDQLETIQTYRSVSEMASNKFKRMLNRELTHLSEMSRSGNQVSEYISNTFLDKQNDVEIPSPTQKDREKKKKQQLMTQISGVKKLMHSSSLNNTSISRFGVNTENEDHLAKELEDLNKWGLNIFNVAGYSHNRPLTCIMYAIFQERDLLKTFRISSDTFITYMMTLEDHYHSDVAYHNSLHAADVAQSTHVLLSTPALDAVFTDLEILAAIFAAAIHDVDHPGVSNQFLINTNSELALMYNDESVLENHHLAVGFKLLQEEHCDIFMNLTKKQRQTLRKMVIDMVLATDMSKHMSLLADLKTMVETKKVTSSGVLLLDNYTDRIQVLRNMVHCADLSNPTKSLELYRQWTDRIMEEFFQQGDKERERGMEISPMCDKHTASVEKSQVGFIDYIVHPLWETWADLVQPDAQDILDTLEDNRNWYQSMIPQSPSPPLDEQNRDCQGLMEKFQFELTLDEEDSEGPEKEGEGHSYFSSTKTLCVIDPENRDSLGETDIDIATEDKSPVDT
Summary of the method: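 ACTOne HEK293 cells carry a modified cAMP-gated CNG channel and express endogenous PDE4; plated 1000 cells/well, compounds up to 22.9 uM final. Membrane-potential dye fluorescence (ex 535/em 590) was read; parental cells received 10 uM forskolin + 100 uM RO 20-1724.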

[8] = qHTS Assay for Lipid Storage Modulators (AID 1519; calls by dose curve); conditions: Drosophila S3 cells, BODIPY lipid droplet/cell ratio, laser cytometry, cells loaded with oleic acid; for activity change, negative = inhibition: at 25.7 µM (top of the series)
Summary of the method: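 Cells seeded at 5,000 per well were treated with compounds over a concentration series and loaded with oleic acid (400 uM, as added). Lipid droplet fluorescence (488 nm excitation, 500-530 nm channel) was read by laser-scanning cytometry and normalized to 20 uM Triacsin C.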

[9] = target: Mitogen-activated protein kinase 10 (Mus musculus) (UniProt Q61831); assay: JNK3 AlphaScreen Assay (AID 530; active means well fitted curve in either direction with a large enough effect, not every such curve was filed as active;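 further: kinase came from lysate of stimulated human HepG2 cells; signal reports phosphorylation of biotinylated GST-cJun 1-79 at Ser73 with 10 µM ATP; on the % scale 0 is the no-effect control and ±100 the full control effect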)
Summary of the method: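 HepG2 lysate (IL-1b/TNFa pre-activated) + biotin-GST-cJun 1-79 + anti-pSer73 cJun; cpd titration, 15 min RT; ATP 10 uM start; Tris pH 7.6, MgCl2, DTT, vanadate; beads in EDTA buffer; AlphaScreen.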

[10] = target: Ubiquitin carboxyl-terminal hydrolase 1 (Homo sapiens) (UniProt O94782); assay: Inhibitors of USP1/UAF1: Pilot qHTS (AID 504865);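 further: rhodamine fluorescence freed from ubiquitin-rhodamine substrate followed over time; top concentration of the series differs between compounds; on the % scale 0 is the no-effect control and ±100 the full control effect; nearly all actives have a fitted effect of over 35% in size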
Sequence of Ubiquitin carboxyl-terminal hydrolase 1 (Homo sapiens) (O94782 whole entry, looked up): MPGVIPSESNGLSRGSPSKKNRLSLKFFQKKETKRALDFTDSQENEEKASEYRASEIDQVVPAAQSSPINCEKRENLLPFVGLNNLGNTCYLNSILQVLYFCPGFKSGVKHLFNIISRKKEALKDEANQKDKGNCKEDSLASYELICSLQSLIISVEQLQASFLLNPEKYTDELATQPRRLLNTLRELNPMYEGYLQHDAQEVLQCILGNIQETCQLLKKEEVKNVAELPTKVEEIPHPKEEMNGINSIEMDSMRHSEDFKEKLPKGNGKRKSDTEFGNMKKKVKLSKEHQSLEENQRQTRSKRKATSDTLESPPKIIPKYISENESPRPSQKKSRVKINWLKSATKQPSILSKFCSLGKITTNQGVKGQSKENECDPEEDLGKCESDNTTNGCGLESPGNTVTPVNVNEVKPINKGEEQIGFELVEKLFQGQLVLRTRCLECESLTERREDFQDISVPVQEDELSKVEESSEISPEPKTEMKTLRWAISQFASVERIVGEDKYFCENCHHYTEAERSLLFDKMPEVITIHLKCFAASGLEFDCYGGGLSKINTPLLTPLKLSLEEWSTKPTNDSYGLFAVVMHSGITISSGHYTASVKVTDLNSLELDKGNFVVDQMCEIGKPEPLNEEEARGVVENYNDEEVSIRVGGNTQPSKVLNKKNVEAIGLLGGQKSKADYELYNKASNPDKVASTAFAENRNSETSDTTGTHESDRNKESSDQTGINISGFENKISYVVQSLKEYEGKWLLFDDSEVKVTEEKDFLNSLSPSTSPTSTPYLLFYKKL
Summary of the method: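 Kinetic fluorescence assay: 1nM USP1/UAF1, 15 min compound preincubation, then 150nM Ub-Rho; 480/540 nm.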

[11] = target: ATP-dependent 6-phosphofructokinase (Trypanosoma brucei brucei) (UniProt O15648); assay: qHTS Assay to Find Inhibitors of T. brucei phosphofructokinase: hit validation (AID 492961); further: on the % scale 0 is the no-effect control and ±100 the full control effect
Sequence of ATP-dependent 6-phosphofructokinase (Trypanosoma brucei brucei) (O15648 whole entry, looked up): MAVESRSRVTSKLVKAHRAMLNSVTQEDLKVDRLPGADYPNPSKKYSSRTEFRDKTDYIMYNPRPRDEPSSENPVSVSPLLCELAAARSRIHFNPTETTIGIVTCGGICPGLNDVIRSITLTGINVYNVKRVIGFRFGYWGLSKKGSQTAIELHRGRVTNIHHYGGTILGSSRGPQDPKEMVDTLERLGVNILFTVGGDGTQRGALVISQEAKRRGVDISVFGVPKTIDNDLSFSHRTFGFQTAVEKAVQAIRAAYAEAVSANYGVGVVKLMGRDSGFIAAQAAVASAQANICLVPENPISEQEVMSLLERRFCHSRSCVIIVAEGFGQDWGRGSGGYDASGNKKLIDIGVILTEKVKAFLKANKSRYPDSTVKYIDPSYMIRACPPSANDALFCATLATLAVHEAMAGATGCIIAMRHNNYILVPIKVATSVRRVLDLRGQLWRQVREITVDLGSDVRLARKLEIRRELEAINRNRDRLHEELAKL
Summary of the method: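 Luminescence from ADP-Glo reports ADP generated as T. brucei PFK (1.25 nM) phosphorylates 0.5 mM fructose-6-phosphate using 0.1 mM ATP. Reactions ran 45 min at room temperature, pH 8.0.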

[12] = target: Luciferin 4-monooxygenase (Photinus pyralis) (UniProt P08659); assay: Biochemical firefly luciferase enzyme assay for NPC (AID 624030);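 further: purified P. pyralis luciferase at 10 nM with luciferin and ATP substrate; 0% = DMSO and -100% = full luciferase inhibition by PTC124 control; nearly all actives have a fitted effect of over 70% in size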
Sequence of Luciferin 4-monooxygenase (Photinus pyralis) (P08659 whole entry, looked up): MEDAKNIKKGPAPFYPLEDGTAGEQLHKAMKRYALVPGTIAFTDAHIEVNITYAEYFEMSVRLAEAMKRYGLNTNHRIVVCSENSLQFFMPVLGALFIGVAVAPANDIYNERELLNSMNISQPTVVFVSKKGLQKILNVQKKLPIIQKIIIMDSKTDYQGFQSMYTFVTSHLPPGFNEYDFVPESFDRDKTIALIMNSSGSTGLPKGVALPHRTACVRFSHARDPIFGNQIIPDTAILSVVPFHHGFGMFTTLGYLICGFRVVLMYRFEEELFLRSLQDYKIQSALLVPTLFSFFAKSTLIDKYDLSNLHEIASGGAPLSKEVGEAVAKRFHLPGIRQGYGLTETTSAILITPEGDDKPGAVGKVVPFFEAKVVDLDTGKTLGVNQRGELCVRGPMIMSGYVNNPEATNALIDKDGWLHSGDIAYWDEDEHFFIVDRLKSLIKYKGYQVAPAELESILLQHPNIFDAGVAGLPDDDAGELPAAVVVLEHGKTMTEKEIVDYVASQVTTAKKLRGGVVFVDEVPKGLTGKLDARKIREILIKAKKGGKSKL
Summary of the method: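 Purified P. pyralis luciferase at 10 nM in 50 mM Tris Acetate (final), luminescence read within 5 minutes of enzyme addition to compounds. Activity normalised to PTC124 versus DMSO; concentration-response curves classed by r2, magnitude and activity.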

[13] = S16 Schwann cell viability assay (CellTiter-Glo assay) (AID 624031);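 further: cellular ATP luminescence as a viability measure; plate controls were DMSO-treated cells for no effect and cell-free wells for full effect; nearly all actives have a fitted effect of over 70% in size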
Summary of the method: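 This viability control uses native rat S16 Schwann cells grown in DMEM plus 10% FBS. After a 24 h compound treatment at 37 °C, CellTiter-Glo luminescence reports ATP content, scaled against DMSO-treated and cell-free wells.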

[14] = qHTS profiling for inhibitors of Plasmodium falciparum proliferation (AID 504749);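 further: 0% = DMSO vehicle and full inhibition = artemisinin control; nearly all actives have a fitted effect of over 60% in size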; conditions: P. falciparum in erythrocytes, SYBR Green DNA, 72 h, at 12.8 µM (top of the series)
Summary of the method: (§1)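 SYBR Green fluorescence (ex 485 nm, em 535 nm) reports parasite DNA after 72 h compound exposure of infected red cells at 0.3% parasitemia, 2.5% hematocrit; signal normalized to 0.29 uM artemisinin and vehicle wells.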

C2A = assay: as above; conditions: P. falciparum in erythrocytes, SYBR Green DNA, 72 h; series mostly up to 12.8 µM
Summary of the method: as §1

CP191 = assay: as above; conditions: P. falciparum in erythrocytes, SYBR Green DNA, 72 h; series mostly up to 12.8 µM
Summary of the method: as §1

CP250 = assay: as above; conditions: P. falciparum in erythrocytes, SYBR Green DNA, 72 h; series mostly up to 12.8 µM
Summary of the method: as §1

FAB9 = assay: as above; conditions: P. falciparum in erythrocytes, SYBR Green DNA, 72 h; series mostly up to 12.8 µM
Summary of the method: as §1

JCK = assay: as above; conditions: P. falciparum in erythrocytes, SYBR Green DNA, 72 h; series mostly up to 12.8 µM
Summary of the method: as §1

SC27B = assay: as above; conditions: P. falciparum in erythrocytes, SYBR Green DNA, 72 h; series mostly up to 12.8 µM
Summary of the method: as §1

[15] = measured here: cell count channel max response
[16] = measured here: lipid channel max response

CO[C@H]1C=CO[C@]2(C)Oc3c(C)c(O)c4c(O)c(c5c(c4c3C2=O)NC2(CCN(CC(C)C)CC2)N=5)=NC(=O)C(C)=CC=C[C@@H](C)[C@@H](O)[C@@H](C)[C@@H](O)[C@@H](C)[C@@H](OC(C)=O)[C@@H]1C
inactive: outcome [1] | Potency [2] | activity change, negative = inhibition [3] -15% | outcome [4] | Potency [5] > 20.6 µM | Potency [6] > 20.6 µM | outcome [7] | activity change, negative = inhibition [8] -0.285%
-1.31%: max response [8, 16]
-3.75%: max response [8, 15]

C[C@@H]1C(=O)O[C@@H]2C[C@]34[C@H]5C[C@@H](C(C)(C)C)[C@@]36[C@@H](OC(=O)[C@@H]6O)O[C@@]4(C(=O)O5)[C@@]12O
-9.92%: max response [8, 15]
inactive: outcome [1] | Potency [2] | activity change, negative = inhibition [3] 0.0686% | outcome [4] | Potency [6] > 20.6 µM | Potency [9] | outcome [7] | activity change, negative = inhibition [8] -0.102% | Potency [10]
-6.41%: max response [8, 16]

C[C@@]12CC[C@@H]3c4ccc(O)cc4CC[C@H]3[C@H]1C[C@@H](O)[C@H]2O
inactive: outcome [1] | Potency [2] | activity change, negative = inhibition [3] -13% | outcome [4] | Potency [5] > 20.6 µM | Potency [6] > 20.6 µM | Potency [9] | outcome [7] | activity change, negative = inhibition [8] -1.89% | Potency [10]
-7.07%: max response [8, 16]
-5.07%: max response [8, 15]

Clc1cnccn1
inactive: outcome [1] | Potency [2] | activity change, negative = inhibition [3] -22.8% | outcome [4] | Potency [5] > 20.6 µM | Potency [9] | outcome [7] | activity change, negative = inhibition [8] 2.5% | Potency [10]
10.5%: max response [8, 16]
8.49%: max response [8, 15]

Cc1ccc(S(=O)(=O)NC(=O)NN2C[C@H]3CCC[C@@H]3C2)cc1
5.52%: max response [8, 15]
inactive: outcome [1] | Potency [2] | activity change, negative = inhibition [3] -2% | outcome [4] | Potency [9] | outcome [7] | activity change, negative = inhibition [8] 2.69% | outcome [11] | Potency [12] | outcome [13] | activity, negative = inhibition ([14]; parasite line A) -0.0473% | activity, negative = inhibition ([14]; parasite line B) 12.1% | Potency (C2A) | Potency (CP191) | Potency (CP250) | Potency (FAB9) | Potency (JCK) | Potency (SC27B)
8.97%: max response [8, 16]

O=C(O)c1cc2ccccc2c(Cc2cc3ccccc3c(C(=O)O)c2O)c1O (tested in a mixture with another compound)
-4.55%: max response [8, 16]
-8.55%: max response [8, 15]
inactive: outcome [1] | Potency [2] | activity change, negative = inhibition [3] -23% | outcome [4] | Potency [5] > 20.6 µM | Potency [6] > 20.6 µM | Potency [9] | outcome [7] | activity change, negative = inhibition [8] 1.36%

NC(=O)c1cc[n+](CC2=C(C(=O)[O-])N3C(=O)[C@@H](NC(=O)Cc4cccs4)[C@@H]3SC2)cc1
-16.9%: max response [8, 16]
-15%: max response [8, 15]
inactive: outcome [1] | Potency [2] | activity change, negative = inhibition [3] -11% | outcome [4] | Potency [9] | outcome [7] | activity change, negative = inhibition [8] -1.16% | outcome [11] | Potency [10] | Potency [12] | outcome [13] | activity, negative = inhibition ([14]; parasite line A) -3.3% | activity, negative = inhibition ([14]; parasite line B) 1.86% | Potency (C2A) | Potency (CP191) | Potency (CP250) | Potency (FAB9) | Potency (JCK) | Potency (SC27B)

CC(C)(C)CC(C)(C)c1ccc(OCOCCOCCO)c(Cc2cc(C(C)(C)CC(C)(C)C)cc(Cc3cc(C(C)(C)CC(C)(C)C)ccc3OCOCCOCCO)c2OCOCCOCCO)c1
-10.1%: max response [8, 15]
inactive: outcome [1] | Potency [2] | activity change, negative = inhibition [3] -20.3% | outcome [4] | Potency [5] > 20.6 µM | Potency [6] > 20.6 µM | Potency [9] | outcome [7] | activity change, negative = inhibition [8] -6.93%
-15.2%: max response [8, 16]

CC1(C)O[C@@H]2C[C@H]3[C@H]4C[C@H](F)C5=CC(=O)CC[C@]5(C)[C@@H]4[C@H](O)C[C@]3(C)[C@]2(C(=O)CO)O1
active: Potency [5] 0.00126 µM
-9.46%: max response [8, 15]
inactive: outcome [1] | Potency [2] | activity change, negative = inhibition [3] -4.77% | outcome [4] | Potency [9] | outcome [7] | activity change, negative = inhibition [8] -1.62% | outcome [11] | Potency [10] | Potency [12] | outcome [13] | activity, negative = inhibition ([14]; parasite line A) -10.9% | activity, negative = inhibition ([14]; parasite line B) -1.91% | Potency (C2A) | Potency (CP191) | Potency (CP250) | Potency (FAB9) | Potency (JCK) | Potency (SC27B)
-9.41%: max response [8, 16]

C[C@H](Oc1ccccc1)C(=O)N[C@@H]1C(=O)N2[C@@H]1SC(C)(C)[C@@H]2C(=O)O
-3.26%: max response [8, 16]
-5.3%: max response [8, 15]
inactive: outcome [1] | Potency [2] | activity change, negative = inhibition [3] -0.496% | outcome [4] | Potency [5] > 20.6 µM | Potency [9] | outcome [7] | activity change, negative = inhibition [8] -0.821% | outcome [11] | Potency [10] | Potency [12] | outcome [13] | activity, negative = inhibition ([14]; parasite line A) 9.22% | activity, negative = inhibition ([14]; parasite line B) 2.55% | Potency (C2A) | Potency (CP191) | Potency (CP250) | Potency (FAB9) | Potency (JCK) | Potency (SC27B)

COc1ccc2nccc(C(=O)O)c2c1
-9.32%: max response [8, 16]
-10.5%: max response [8, 15]
inactive: outcome [1] | Potency [2] | activity change, negative = inhibition [3] -15.8% | outcome [4] | Potency [5] > 20.6 µM | Potency [6] > 20.6 µM | Potency [9] | outcome [7] | activity change, negative = inhibition [8] 2.98%

Nc1ccccc1S(N)(=O)=O
inactive: outcome [1] | Potency [2] | activity change, negative = inhibition [3] -3.4% | outcome [4] | Potency [6] > 20.6 µM | Potency [9] | outcome [7] | activity change, negative = inhibition [8] -3% | Potency [10]
-21.4%: max response [8, 16]
-21%: max response [8, 15]
